Outcome and AC50 data for 4 molecules are collected here from PubChem BioAssay (EPA / NIEHS).

The source made the active and inactive calls. Rule for the calls: active = hit-call score of the fitted dose curve at least 0.9, where 1 is the maximum; inactive = score below 0.9.

Assay [1] can be described thus: ATG_CRE_CIS: Attagene CIS-FACTORIAL HepG2 Assay for human cAMP Responsive Element (CRE) binding protein 3 (AID 2282926). As to conditions: HepG2 CRE cis-reporter, Attagene multiplexed mRNA; actives raise or lower the signal. Put shortly: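 Capillary electrophoresis of 6-FAM-labelled, HpaI-digested PCR products quantified reporter transcripts. These came from HepG2 transiently transfected with cis-element reporters and exposed to test chemicals for 24 hours, with DMSO defining baseline activity.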

Assay [2] concerns the target CCAAT/enhancer-binding protein beta (Homo sapiens) (UniProt P17676). In words: ATG_C_EBP_CIS: Attagene CIS-FACTORIAL HepG2 Assay for human CCAAT/Enhancer Binding Protein (C/EBP) beta (AID 2282927). Particulars: HepG2 Attagene cis-factorial transcription factor reporter; actives raise or lower the signal. The procedure, abridged: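 HepG2 transiently transfected with multiplexed reporter units under cis-regulatory promoters reporting endogenous C/EBPb activity. After 24 h exposure, reporter mRNA assayed by RT-PCR, fluorescent labelling, HpaI digestion and capillary electrophoresis; bidirectional fitting versus DMSO.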

A short description of assay [3]: ATG_CMV_CIS: Attagene CIS-FACTORIAL HepG2 Assay for human CMV (Internal Marker) (AID 2282928).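 Note: endpoint acts as a background internal control marker rather than a target.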 As to conditions: HepG2 CMV promoter reporter, transcription factor profiling; actives raise or lower the signal. Put shortly:
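24 h chemical treatment, HepG2 with transient multi-reporter transfection; RNA → oligo(dT) RT → PCR → 6-FAM extension → HpaI digest → CE fluorescence. Bidirectional fit, DMSO negative control.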

Assay [4] is described as follows: ATG_DR4_LXR_CIS: Attagene CIS-FACTORIAL HepG2 Assay for human Liver X Receptor (LXR), DR4 submotif (AID 2282929). Particulars: HepG2 Attagene DR4 cis-reporter, mRNA transcription; actives raise or lower the signal. The procedure, abridged:
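Transiently transfected HepG2 liver cells; cis-regulated reporters; 24 h dosing. RT-PCR plus CE read-out of reporter mRNA. DMSO baseline, bidirectional curve fitting.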

Assay [5] has as its target Aryl hydrocarbon receptor (Homo sapiens) (UniProt P35869). Kind of assay: ATG_Ahr_CIS: Attagene CIS-FACTORIAL HepG2 Assay for human Aryl Hydrocarbon Receptor (Ahr) (AID 2282930). As to conditions: HepG2 AhR cis-factorial reporter transcription; actives raise or lower the signal. Put shortly: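 HepG2 cells transiently transfected with cis-element-driven multiplexed reporter units; endogenous AhR activity read as reporter mRNA 24 h after dosing, via RT-PCR, 6-FAM labelling, HpaI digestion and capillary electrophoresis. Bidirectional fit relative to DMSO.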

Assay [6] is described as follows: ATG_AP_2_CIS: Attagene CIS-FACTORIAL HepG2 Assay for human Activator Protein 2 (AP-2) (AID 2282932). Particulars: HepG2 AP-2 cis-reporter, Attagene transcription factor profiling; actives raise or lower the signal. Put shortly: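 Read-out: fluorescent reporter mRNA via RT-PCR and capillary electrophoresis, 24 h post-dose in transiently transfected HepG2. Endogenous factors drive cis-promoter reporters; gain or loss of signal fitted bidirectionally against DMSO.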

The nature of assay [7]: ATG_BRE_CIS: Attagene CIS-FACTORIAL HepG2 Assay for human Bone Morphogenetic Protein (BMP) Response Element (BRE) (AID 2282933). Particulars: HepG2 BMP response element reporter, Attagene transcription factor profiling; actives raise or lower the signal. Put shortly: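 Endogenous transcription factor activity at a BMP response element was monitored in transfected HepG2 cells 24 h after dosing. Fluorescent RT-PCR products were resolved by capillary electrophoresis, and activity was fitted in both directions versus DMSO.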

For assay [8], the target named is Retinoic acid receptor alpha (Homo sapiens) (UniProt P10276). In words: ATG_DR5_RAR_CIS: Attagene CIS-FACTORIAL HepG2 Assay for human Retinoic Acid Receptor Alpha (RARE), DR5 submotif (AID 2282934).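 For AC50: reporter responds to endogenous RAR alpha beta and gamma in HepG2 not RARA alone.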 Particulars: HepG2 Attagene cis-factorial RARE DR5 reporter, mRNA; actives raise or lower the signal. The procedure, abridged: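 HepG2 cells transiently transfected with multiplexed reporter units; DR5 cis-element drives reporter through endogenous transcription factors. After 24 h dosing, reporter mRNA quantified by RT-PCR, fluorescent labeling, HpaI digestion and capillary electrophoresis; bidirectional fitting versus DMSO.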
Chain of Retinoic acid receptor alpha (Homo sapiens) (P10276 whole entry, looked up): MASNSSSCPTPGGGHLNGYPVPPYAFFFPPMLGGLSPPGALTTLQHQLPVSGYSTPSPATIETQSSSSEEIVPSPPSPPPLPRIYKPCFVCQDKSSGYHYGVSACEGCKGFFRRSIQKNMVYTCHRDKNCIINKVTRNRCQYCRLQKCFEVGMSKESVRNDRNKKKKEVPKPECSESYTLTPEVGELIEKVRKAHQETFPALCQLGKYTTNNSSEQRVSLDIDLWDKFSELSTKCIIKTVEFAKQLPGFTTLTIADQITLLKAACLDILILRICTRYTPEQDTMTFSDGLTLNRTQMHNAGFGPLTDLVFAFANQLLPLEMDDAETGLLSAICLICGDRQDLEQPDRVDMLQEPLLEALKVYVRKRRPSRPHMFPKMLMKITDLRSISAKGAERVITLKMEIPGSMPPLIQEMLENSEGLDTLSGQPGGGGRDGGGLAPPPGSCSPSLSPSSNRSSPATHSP

Assay [9] deals with Transcription factor E2F1 (Homo sapiens) (UniProt Q01094). In words: ATG_E2F_CIS: Attagene CIS-FACTORIAL HepG2 Assay for human E2F Transcription Factor 1 (AID 2282935). As to conditions: HepG2 Attagene cis-reporter, E2F reporter RNA transcripts; actives raise or lower the signal. Put shortly: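 Transient MRTU transfection of HepG2; 24 h compound exposure; RNA → oligo(dT) RT → PCR → FAM label → HpaI cut → CE fluorescence. Gain/loss of signal fit against DMSO.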
Chain of Transcription factor E2F1 (Homo sapiens) (Q01094 whole entry, looked up): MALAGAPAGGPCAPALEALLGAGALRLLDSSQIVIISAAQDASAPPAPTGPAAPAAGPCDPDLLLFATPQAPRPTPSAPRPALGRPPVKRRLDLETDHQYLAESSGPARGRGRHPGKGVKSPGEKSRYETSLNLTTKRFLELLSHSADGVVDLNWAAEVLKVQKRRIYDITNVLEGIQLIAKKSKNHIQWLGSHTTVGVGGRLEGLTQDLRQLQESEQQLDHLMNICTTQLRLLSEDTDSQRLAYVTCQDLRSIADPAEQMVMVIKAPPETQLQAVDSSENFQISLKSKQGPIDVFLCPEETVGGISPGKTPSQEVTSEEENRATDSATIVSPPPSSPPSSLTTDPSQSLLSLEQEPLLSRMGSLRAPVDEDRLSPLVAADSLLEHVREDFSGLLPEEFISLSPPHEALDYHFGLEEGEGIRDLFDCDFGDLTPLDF

The nature of assay [10]: ATG_E_Box_CIS: Attagene CIS-FACTORIAL HepG2 Assay for human Enhancer Box (E-box) (AID 2282936). As to conditions: HepG2 E-box cis-reporter transcription, actives raise or lower the signal. Put shortly:
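Transiently transfected HepG2, endogenous TF-driven reporters, 24 h dosing. Readout: RT-PCR plus capillary electrophoresis of fluorescent reporter fragments. Gain or loss of signal fitted bidirectionally against DMSO baseline.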

Assay [11] can be described thus: ATG_M_61_CIS: Attagene CIS-FACTORIAL HepG2 Assay for M61 Transcription Factor (Internal Marker) (AID 2282937). Particulars: HepG2 Attagene CIS-FACTORIAL M61 internal marker reporter; actives raise or lower the signal. The procedure, abridged: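 Multiplexed reporter mRNA assay, HepG2 human hepatoma cells, 24 h treatment. Signal: FAM-labelled, HpaI-digested RT-PCR fragments by CE. Fit: bidirectional, baseline DMSO.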

A short description of assay [12]: ATG_EGR_CIS: Attagene CIS-FACTORIAL HepG2 Assay for human Early Growth Response 1 (EGR1) (AID 2282938). As to conditions: HepG2 Attagene CIS-FACTORIAL EGR reporter mRNA; actives raise or lower the signal. The procedure, abridged: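 Multiplexed cis-reporter system in human hepatoma HepG2 cells, transiently transfected. Cells are dosed for 24 h; reporter transcripts are amplified, fluorescently tagged and sized by capillary electrophoresis, with DMSO as negative control.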

A short description of assay [13]: ATG_M_19_CIS: Attagene CIS-FACTORIAL HepG2 Assay for M19 Transcription Factor (Internal Marker) (AID 2282939). As to conditions: HepG2 Attagene CIS-FACTORIAL M19 internal marker reporter; actives raise or lower the signal. The procedure, abridged:
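Background-control endpoint from a multiplexed HepG2 reporter panel. Cells carrying cis-regulated reporter constructs are treated 24 h, then reporter transcripts are amplified, fluorescently labelled and sized by capillary electrophoresis. DMSO defines baseline.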

Assay [14] can be described thus: ATG_Ets_CIS: Attagene CIS-FACTORIAL HepG2 Assay for human Erythroblast Transformation Specific (ETS) (AID 2282941). As to conditions: HepG2 ETS cis-reporter transcription, actives raise or lower the signal. The procedure, abridged: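 Cis-regulated reporter mRNA induction in HepG2 (transient transfection), 24 h exposure, RT-PCR plus capillary electrophoresis detection; DMSO serves as negative control and baseline.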

For assay [15], the target named is Hepatocyte nuclear factor 3-beta (Homo sapiens) (UniProt Q9Y261). Kind of assay: ATG_FoxA2_CIS: Attagene CIS-FACTORIAL HepG2 Assay for human Forkhead box A2 (FOXA2) (AID 2282942). Particulars: HepG2 cis-reporter transcription factor activity, 24 h; actives raise or lower the signal. The procedure, abridged: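 Multiplexed cis-element reporter assay in transiently transfected HepG2. Twenty-four hours post-dosing, RNA was reverse-transcribed, amplified, FAM-labelled, HpaI-digested and separated by CE. Activity gain or loss relative to DMSO.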
Chain of Hepatocyte nuclear factor 3-beta (Homo sapiens) (Q9Y261 whole entry, looked up): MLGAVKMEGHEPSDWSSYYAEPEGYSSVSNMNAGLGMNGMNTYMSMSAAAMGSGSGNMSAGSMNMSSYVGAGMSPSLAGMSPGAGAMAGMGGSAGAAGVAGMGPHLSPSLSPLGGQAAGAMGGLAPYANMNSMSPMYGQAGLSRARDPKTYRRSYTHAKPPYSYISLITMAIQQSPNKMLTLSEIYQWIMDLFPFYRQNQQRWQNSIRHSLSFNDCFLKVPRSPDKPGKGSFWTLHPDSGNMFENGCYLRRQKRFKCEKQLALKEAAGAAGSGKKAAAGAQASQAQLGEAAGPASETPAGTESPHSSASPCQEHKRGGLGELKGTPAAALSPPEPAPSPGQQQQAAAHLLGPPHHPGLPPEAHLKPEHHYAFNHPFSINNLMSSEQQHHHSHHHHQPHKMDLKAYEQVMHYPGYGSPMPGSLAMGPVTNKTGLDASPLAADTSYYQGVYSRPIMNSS

Assay [16] can be described thus: ATG_FoxO_CIS: Attagene CIS-FACTORIAL HepG2 Assay for human Forkhead box O (FoxO) (AID 2282943). Particulars: HepG2 Attagene cis-reporter, FoxO element, mRNA; actives raise or lower the signal. The procedure, abridged: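 HepG2 cells transiently transfected with cis-element-driven reporter units report endogenous FoxO activity. After 24 h chemical exposure, reporter mRNA quantified by RT-PCR, fluorescent labeling, HpaI digestion and capillary electrophoresis; bidirectional fit versus DMSO.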

Assay [17] in a line: ATG_GATA_CIS: Attagene CIS-FACTORIAL HepG2 Assay for human GATA Binding Protein (AID 2282944). As to conditions: HepG2 GATA cis-element reporter, Attagene multiplex mRNA; actives raise or lower the signal. Put shortly: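 Endogenous transcription factor activity was captured through cis-promoter-driven reporters in transfected HepG2 cells. After 24 h exposure, reporter transcripts were quantified by RT-PCR with fluorescent capillary electrophoresis, and responses fitted both directions against DMSO.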

Assay [18] is described as follows: ATG_GLI_CIS: Attagene CIS-FACTORIAL HepG2 Assay for human Zinc Finger Protein GLI1 (AID 2282945). As to conditions: HepG2, Attagene cis-factorial reporter mRNA, GLI element; actives raise or lower the signal. The procedure, abridged: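 Transiently transfected HepG2 cells report endogenous transcription factor activity via cis-element-driven reporter units. After 24 h compound exposure, reporter mRNA was measured by RT-PCR with capillary electrophoresis; bidirectional fitting against DMSO baseline.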

Assay [19] can be described thus: ATG_AP_1_CIS: Attagene CIS-FACTORIAL HepG2 Assay for human Activator Protein 1 (AP-1) (AID 2282931). Particulars: HepG2 Attagene cis-factorial AP-1 reporter mRNA; actives raise or lower the signal. Put shortly:
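We transfected HepG2 cells transiently with a set of cis-regulated reporter transcription units, dosed them for 24 h, and quantified reporter mRNA via RT-PCR and capillary electrophoresis, scoring gain or loss of signal relative to DMSO.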

A short description of assay [20]: ATG_ERE_CIS: Attagene CIS-FACTORIAL HepG2 Assay for Estrogen Response Element (ERE) (AID 2282940). Particulars: HepG2 ERE cis-reporter, Attagene RNA transcript; actives raise or lower the signal. Put shortly:
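Cells used were human hepatoma HepG2, transfected with multiple reporter transcription units under cis-regulatory promoters. Reporter mRNA, read 24 h post-dosing via fluorescent RT-PCR products on capillary electrophoresis, was fitted bidirectionally relative to DMSO.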

Chain of CCAAT/enhancer-binding protein beta (Homo sapiens) (P17676 whole entry, looked up): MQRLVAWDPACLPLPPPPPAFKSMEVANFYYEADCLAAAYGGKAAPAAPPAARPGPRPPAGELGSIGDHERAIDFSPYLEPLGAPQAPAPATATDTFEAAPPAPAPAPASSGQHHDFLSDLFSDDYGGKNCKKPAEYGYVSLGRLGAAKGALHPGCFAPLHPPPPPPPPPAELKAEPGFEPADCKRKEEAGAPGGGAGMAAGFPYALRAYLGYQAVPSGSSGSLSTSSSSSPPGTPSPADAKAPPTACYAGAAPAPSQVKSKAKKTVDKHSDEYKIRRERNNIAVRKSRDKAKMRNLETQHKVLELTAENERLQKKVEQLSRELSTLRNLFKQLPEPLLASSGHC
Chain of Aryl hydrocarbon receptor (Homo sapiens) (P35869 whole entry, looked up): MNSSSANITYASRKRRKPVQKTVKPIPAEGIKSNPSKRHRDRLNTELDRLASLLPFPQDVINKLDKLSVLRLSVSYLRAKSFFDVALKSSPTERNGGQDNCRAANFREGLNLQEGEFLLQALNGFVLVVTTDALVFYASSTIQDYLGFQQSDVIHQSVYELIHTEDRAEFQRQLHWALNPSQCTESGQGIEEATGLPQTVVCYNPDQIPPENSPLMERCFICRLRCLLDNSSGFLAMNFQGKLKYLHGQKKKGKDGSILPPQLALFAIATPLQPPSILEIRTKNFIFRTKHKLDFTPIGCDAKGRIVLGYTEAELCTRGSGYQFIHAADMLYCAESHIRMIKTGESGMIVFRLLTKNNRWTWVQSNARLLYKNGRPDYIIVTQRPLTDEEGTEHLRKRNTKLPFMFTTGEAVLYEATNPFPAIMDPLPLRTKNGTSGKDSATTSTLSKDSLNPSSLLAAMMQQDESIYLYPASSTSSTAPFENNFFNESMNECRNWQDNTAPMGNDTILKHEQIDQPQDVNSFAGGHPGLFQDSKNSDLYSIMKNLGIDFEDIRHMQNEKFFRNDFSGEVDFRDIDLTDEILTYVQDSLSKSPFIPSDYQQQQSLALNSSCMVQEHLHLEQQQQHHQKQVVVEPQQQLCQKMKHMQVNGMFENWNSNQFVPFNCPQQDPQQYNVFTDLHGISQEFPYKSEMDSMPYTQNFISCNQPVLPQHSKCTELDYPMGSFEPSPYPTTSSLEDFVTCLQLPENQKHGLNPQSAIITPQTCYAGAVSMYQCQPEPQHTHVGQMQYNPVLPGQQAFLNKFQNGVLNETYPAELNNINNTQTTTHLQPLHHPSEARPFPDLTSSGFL

For `CC(C)(C)C(O)(CCc1ccc(Cl)cc1)Cn1cncn1` (stereo not drawn), the outcome in [1], in assay [2], in assay [6], in [8], in assay [9] and in assay [10] was inactive. Also, the call in assay [11], in assay [12], in assay [13], in [14], in [15] and in assay [16] was inactive. Besides, the molecule was classed as inactive in assay [17] and in assay [18]. In addition, the AC50 is 122 µM (active) in assay [3], 152 µM (active) in assay [4], 52.3 µM (active) in [5] and 147 µM (active) in assay [7].

With `Nc1cc(Cl)cc(C(=O)O)c1Cl`, the molecule was classed as inactive in assay [1], in [2], in assay [3], in [4], in [19] and in [7]. Besides, the call in [8], in [9], in assay [10], in assay [11], in assay [12] and in [13] was inactive. The molecule was called inactive in assay [14], in assay [15], in assay [16], in assay [17] and in assay [18]. Also, the AC50 in assay [5] was 58 µM (active).

Turning to `Cn1cc(-c2ccccc2)c(=O)c(-c2cccc(C(F)(F)F)c2)c1`, the AC50 in [1] is 79.1 µM (active); in assay [2], 66.9 µM (active); in [4], 73.7 µM (active); in assay [5], 69.1 µM (active); in assay [8], 15.3 µM (active); in assay [10] it was 55 µM (active). In addition, the molecule was called inactive in assay [3], in assay [6], in assay [7], in [9], in assay [11] and in assay [12]. Besides, the outcome in assay [13], in [20], in assay [14], in [15], in assay [16] and in assay [17] was inactive. Also, the molecule was classed as inactive in [18].

For `Clc1ccc(Cl)c(Cl)c1`, the call in assay [1], in [2], in assay [3], in assay [4], in assay [19] and in assay [7] was inactive. Moreover, the result in assay [8], in assay [9], in [10], in assay [11], in assay [12] and in [13] was inactive. For the same molecule, the result in [14], in assay [15], in [16], in [17] and in assay [18] was inactive. The AC50 in [5] was 77.8 µM (active).
